Compounds without any hit were thinned out: in the full panel of roughly 83,000, 20% have a hit.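 Values shown are percent growth following 48 h exposure of cells in 96-well plates to a single concentration of compound; below 10 was considered active.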 A number with no mark means an inactive call. Active and inactive are the calls of the source.

This assay relates to HL-60(TB) leukemia. In words: NCI-60 one-dose screen, 48 h (100 = growth as untreated, 0 = no growth, -100 = all killed). The note with it: 10 µM unless noted.
In the case of `O=C1C2=C(CCN(Cc3ccccc3)C2)N2CCN=C2N1Cc1ccc(C(F)(F)F)cc1`, the growth is 20.4%.

As to `O=[N+]([O-])c1ccc(Cl)c(-c2cc(CCCCO)on2)c1`, the growth was 90.7%.

In the case of `C/C(=C\C(=O)c1ccc(Cl)cc1)c1ccc(Cl)cc1`, the growth is 92.5%.

Take `O=C(OC12CC3CC(CC(C3)C1)C2)c1ccc(NCc2cc(O)ccc2O)cc1`: the growth was -52.6% (active).

Regarding `C/C(=N/O)c1ccc(NC(=O)Cn2nc(-c3ccc(Cl)cc3)nc2N)cc1`, the growth was 94.7%.

For the compound `CCOc1ccc(/C=N/Nc2cc(C)nc3ccc(Br)cc23)cc1`, the growth was 53.3%.

With `COc1ccc2occ(C3=C(c4c[nH]c5ccccc45)C(=O)NC3=O)c2c1`, the growth is 20.8%.

Consider `Cc1ccc(-c2[nH][nH]c(=O)c2-c2nc3ccccc3s2)cc1`, for which the growth is 101%.

For the compound `N[C@@H](CCCCNCC(=O)O)C(=O)O`, the growth was 106%.

Take `CC(=O)CSC(C)=O`: the growth is 102%.

As for `O=C(Nc1nc(-c2ccccc2)cs1)c1cc(O)c(O)c(O)c1`, the growth is 12.6%.

With `O=C(NCCNc1nccc(-c2c(-c3cccc(F)c3)nc3sccn23)n1)c1ccc(Cl)cc1`, the growth is 99.1%.

On to `CC(C)(C)C(=O)/C=C/c1ccc([N+](=O)[O-])cc1`, for which the growth was 75.2%.

As to `COc1cc(-c2nn(-c3cccc(NC(=O)NCCNS(=O)(=O)c4ccc(Cl)cc4)c3)cc2-c2ccncc2)ccc1Cl`, the growth is 1.37% (active).

Turning to `Cn1cc(C(=O)c2nc(-c3c[nH]c4ccc(Br)cc34)no2)c2cc(Br)ccc21`, the growth is 82.9%.

Take `CC(=O)c1nn(-c2ccccc2)/c(=N\N=C\c2coc3ccc(F)cc3c2=O)s1`: the growth was 105%.

Turning to `O=C(Cc1ccc(F)c(F)c1)Nc1cc(C2(C(F)(F)F)CC2)nn1Cc1ccccc1`, the growth is 11.9%.

Turning to `C=CC(C)C(C)(C)O` (stereo not given), the growth is 97.7%.

As to `Clc1ccc2c(NCCNc3nc(N4CCOCC4)nc4ccccc34)ccnc2c1`, the growth is -65.4% (active).

Take `CCN1C2=C(SC(=S)C1=C1SC(C(=O)OC)=C(C(=O)OC)S1)SC(=Nc1ccc(OC)cc1)C2=O`: the growth is 26%.

Turning to `Nc1c(C(=O)Nc2cccc([N+](=O)[O-])c2)sc2nc3c(cc12)C(O)CCC3` (stereo not given), the growth was 9.71% (active).

Regarding `COc1ccc(-c2nc3sccn3c2/C=C/C(=O)c2c[nH]c3ccccc23)cc1`, the growth is 117%.

Take `O=C(NCCNc1nccc(-c2c(-c3cccc(O)c3)nc3sccn23)n1)Nc1cc(C(F)(F)F)cc(C(F)(F)F)c1`: the growth is 97.3%.

With `CCc1nc(C(N)=O)c(Nc2ccc(N3CCC(N4CCN(C)CC4)CC3)c(OC)c2)nc1NC1CCOCC1`, the growth was 9.89% (active).

`O=C(CSc1oc(-c2ccccc2)nc1S(=O)(=O)c1ccccc1)Nc1ccc(F)cc1`: the growth was 63.5%.

Regarding `COc1ccc(Nc2nccc(Nc3ccc4[nH]ncc4c3)n2)cc1`, the growth was 59.6%.

With `CCN(CC)CCOc1ccc(Nc2ncc3cc(-c4ccc(O)cc4)c(=O)n(C)c3n2)cc1`, the growth is 40.2%.

Turning to `COC(=O)/C(CCC=C(C)C)=C1\[C@@H](OC(C)=O)C[C@@]2(C)[C@H]1CC(=O)[C@H]1[C@@]3(C)CCC(N4CCCC4)[C@@H](C)[C@@H]3CC[C@@]12C` (stereo not given in full), the growth was -51.4% (active).

For `O=C1c2ccccc2C(=O)c2c1cc1c(c2[N+](=O)[O-])OCO1`, the growth is 7.66% (active).

Turning to `Cc1cccc(C(=O)O)n1`, the growth is 78.1%.

For the compound `CCN(CC)c1cc(/C=C/c2ccc(OC)c(OC)c2)nc2cc(F)c(F)cc12`, the growth is 112%.

On to `COc1cc(CSc2nc3ccc(C)cc3c(=O)n2Cc2ccccc2)cc(OC)c1OC`, for which the growth is 17%.

With `NC(=S)N=Nc1c(O)c2ccccc2c2ccccc12`, the growth was 100%.

For the compound `CCCCCCc1nc2c(c(C)nn2-c2ccccc2)c2c1CCCCC2`, the growth is 108%.

Take `CC(=O)c1ccccc1NC(=O)C(C)(c1ccccc1)c1ccccc1`: the growth was 94.3%.

For `NC1=Nc2ccccc2N(O)N1`, the growth was 88.4%.

`CCCCCCCCCCCCCCCCCCn1cc(COc2ccc(C=O)cc2)nn1`: the growth is 86.7%.

With `COc1cc(C2CC(c3cccc(Nc4ccncc4)c3)=NN2c2ccccc2)cc(OC)c1OC` (stereo not given), the growth was -43.8% (active).

Take `Cc1oc2c(C)c3oc(=O)cc(C)c3cc2c1CCl`: the growth is 70.8%.

In the case of `COc1cc(C(=O)c2c(-c3ccccc3)oc3c(OC)cccc23)cc(OC)c1OC`, the growth was -6.56% (active).
